The nature of assay [1]: compounds binding Alexa647 anti-His antibody – biochemical, small-molecule microarray, 635 nm fluorescence, artefact control for SMM control protein annotation, primary screen (AID 1128).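 Note: score merges feature fluorescence with signal-to-noise for each printed compound spot.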 As to conditions: higher = more signal.
In assay [2] the test system is Human papillomavirus type 1a E7 protein (residues 1-88). Description: HPV1a E7 small-molecule binders, primary screen, biochemical, small-molecule microarray, residues 1-88, 635 nm (AID 1129). As to conditions: small-molecule microarray binding, fluorescence 635 nm; higher = more signal.
The target in assay [3] is Focal adhesion kinase 1 (Homo sapiens) (UniProt Q05397). Description: PTK2 protein binding on printed compound slides – biochemical, small-molecule microarray, 635/667 nm fluorescence, BSA, DTT, primary screen (AID 1130).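 Note: composite of spot emission at 667 nm and signal to noise over triplicate slides.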 As to conditions: 635 nm fluorescence, higher = more signal.
The test system of assay [4] is Fibrinogen (Alexa647-labelled). Description: Alexa647-fibrinogen binding to printed small molecules – biochemical, small-molecule microarray, 635/667 nm fluorescence, artefact control for SMM control-protein annotation, profiling panel (AID 1131).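 Note: z-score merges 667 nm fluorescence with per-spot signal-to-noise over triplicate slides.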 The settings on record: fibrinogen-A647 binding fluorescence, higher = more signal.
Assay [5] deals with Follistatin (Homo sapiens) (UniProt P19883). Description: FST protein binding to printed compounds – biochemical, small-molecule microarray, 635/667 nm fluorescence, primary screen (AID 1132). As to conditions: 635 nm fluorescence, higher = more signal.
Assay [6] addresses Fibroblast growth factor 2 (Homo sapiens) (UniProt P09038). Kind of assay: basic fibroblast growth factor binding to printed compounds – biochemical, small-molecule microarray, 635/667 nm fluorescence, primary screen (AID 1133). The settings on record: FGF2, fluorescence 635/667, higher = more signal.
Assay [7] in a line: JC-1 mitochondrial potential readout, lung cancer cells – cell-based, A549, JC-1 fluorescence, basal, 24 h, 100 nL, profiling panel (AID 1138).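 Note: A549 lung adenocarcinoma cells under basal conditions with no added stimulus; test concentration not given here.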 As to conditions: higher = more signal.
The next assay concerns Lefty1. Kind of assay: Lefty1 protein binding to printed compounds – biochemical, small-molecule microarray, 635/667 nm fluorescence, primary screen (AID 1139). The settings on record: fluorescence 635/667, higher = more signal.
Assay [8] relates to wheat germ agglutinin (Triticum aestivum), Alexa647-labelled. Description: Alexa647-WGA lectin binding to printed small molecules – biochemical, small-molecule microarray, 635/667 nm fluorescence, artefact control for SMM control-protein annotation, profiling panel (AID 1140).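 Note: score merges 667 nm feature emission with signal to noise over triplicate slides.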 As to conditions: WGA-A647 binding, 635 nm fluorescence, higher = more signal.
In assay [9] the target is Luciferin 4-monooxygenase (Photinus pyralis) (UniProt P08659). Kind of assay: inhibition of purified Photinus pyralis luciferase – biochemical, luminescence, purified enzyme, 2006 set, primary screen (AID 1141).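 Note: cell-free assay with purified firefly luciferase at 100 ng per well in PBS; test concentration not given here.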 The settings on record: purified firefly luciferase, SteadyGlo luminescence, 30 min; higher = more signal, called active from +8 up or from −8 down.
Assay [10] relates to Wnt5a (protein binding on small-molecule microarray). Kind of assay: small molecules binding Wnt5a protein – biophysical, small-molecule microarray, 635/667 nm fluorescence, primary screen (AID 1142).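 Note: fluorescence read at 667 nm with signal to noise per printed feature.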 The settings on record: 635 nm fluorescence, higher = more signal.
A short description of assay [11]: ATP-based viability of Huh7 replicon cells – cell-based, CellTiter-Glo luminescence, basal, 48 h, cytotoxicity control for HCV replication inhibitor project, primary screen (AID 1143).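 Note: Huh7 hepatoma cells carrying a hepatitis C replication reporter with no stimulus; test concentration not given here.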 As to conditions: higher = more signal, called active from +8 up or from −8 down. For orientation: A replicon is a self-replicating genome or part of one, used to study replication in cells.

The nature of assay [12]: Pseudomonas biofilm growth suppression – PAO1 strain, BacTiter-Glo luminescence, LB-PBS, primary screen (AID 1144). As to conditions: P. aeruginosa PAO1 biofilm, 12 h, higher = more signal.
Assay [13] is described as follows: basal CRE-LacZ reporter activity in PC12 – cell-based, unstimulated, primary screen (AID 1145). As to conditions: no forskolin, luminescence, 4.5 h, higher = more signal, called active from +8 up or from −8 down.
A short description of assay [14]: forskolin-driven CRE-LacZ activity in PC12 – cell-based, CRE-LacZ reporter, forskolin-stimulated, primary screen (AID 1146).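 Note: PC12 cells with 6xCRE LacZ reporter stimulated by forskolin 10 µM; beta-galactosidase reporter signal reflecting CREB driven transcription.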 The settings on record: luminescence, 4.5 h, higher = more signal, called active from +8 up or from −8 down.
Assay [15] deals with Streptavidin (Streptomyces avidinii) (UniProt P22629). Kind of assay: compounds binding control protein streptavidin – biophysical, small-molecule microarray, 635/667 nm fluorescence, artefact control for SMM compound annotation, primary screen (AID 1147).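 Note: signal reflects streptavidin binding to arrayed compounds as a control protein.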 As to conditions: higher = more signal.
Assay [16] can be described thus: probe aInhba binding on compound microarray – biochemical, small-molecule microarray, 635/667 nm fluorescence, primary screen (AID 1148).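 Note: score merges 667nm spot fluorescence with signal-to-noise for antibody binding to printed compounds.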 As to conditions: higher = more signal.
Assay [17] concerns the target Torsin-1A (Homo sapiens) (UniProt O14656). Kind of assay: TOR1A wild-type binding on microarray – cell lysate, small-molecule microarray, lysate, 635/667 nm, primary screen (AID 1149). The settings on record: COS7 hTOR1A-WT lysate, 635 nm fluorescence, higher = more signal.
Assay [18] has the same target. Kind of assay: torsin A mutant lysate binding on microarrays – cell lysate, small-molecule microarray, COS7 lysate, 635/667 nm fluorescence, primary screen (AID 1150).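 Note: score pools 667 nm emission and signal to noise measuring lysate protein binding.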 As to conditions: COS7 hTOR1A mutant lysate, 635 nm fluorescence, higher = more signal.
Assay [19] relates to Sonic hedgehog protein (Shh). Description: Sonic hedgehog microarray binding compounds – biochemical, small-molecule microarray, 635/667 nm fluorescence, primary screen (AID 1151).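 Note: Shh protein binding to compounds spotted on small-molecule microarray slides; score combines spot fluorescence intensity with signal-to-noise across triplicate slides.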 As to conditions: 635 nm fluorescence, higher = more signal.

Structures are written as SMILES. Calls of active or inactive are those of the source. Unless noted, the rule behind the calls is not given here.

Chain of Luciferin 4-monooxygenase (Photinus pyralis) (P08659 whole entry, looked up): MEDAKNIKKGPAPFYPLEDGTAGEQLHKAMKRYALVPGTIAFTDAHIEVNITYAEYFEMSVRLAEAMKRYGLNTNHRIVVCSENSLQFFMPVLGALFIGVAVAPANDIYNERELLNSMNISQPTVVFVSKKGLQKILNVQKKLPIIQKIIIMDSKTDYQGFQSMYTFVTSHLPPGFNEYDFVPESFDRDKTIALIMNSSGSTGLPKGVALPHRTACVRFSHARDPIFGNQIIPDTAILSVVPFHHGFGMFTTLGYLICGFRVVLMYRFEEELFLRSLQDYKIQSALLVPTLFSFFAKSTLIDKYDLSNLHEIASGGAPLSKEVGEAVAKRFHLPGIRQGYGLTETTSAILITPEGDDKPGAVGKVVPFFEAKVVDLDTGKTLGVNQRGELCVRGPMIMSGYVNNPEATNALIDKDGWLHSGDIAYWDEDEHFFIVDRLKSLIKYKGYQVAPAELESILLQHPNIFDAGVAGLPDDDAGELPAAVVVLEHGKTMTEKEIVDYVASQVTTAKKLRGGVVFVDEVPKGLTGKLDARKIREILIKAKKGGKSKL
Chain of Torsin-1A (Homo sapiens) (O14656 whole entry, looked up): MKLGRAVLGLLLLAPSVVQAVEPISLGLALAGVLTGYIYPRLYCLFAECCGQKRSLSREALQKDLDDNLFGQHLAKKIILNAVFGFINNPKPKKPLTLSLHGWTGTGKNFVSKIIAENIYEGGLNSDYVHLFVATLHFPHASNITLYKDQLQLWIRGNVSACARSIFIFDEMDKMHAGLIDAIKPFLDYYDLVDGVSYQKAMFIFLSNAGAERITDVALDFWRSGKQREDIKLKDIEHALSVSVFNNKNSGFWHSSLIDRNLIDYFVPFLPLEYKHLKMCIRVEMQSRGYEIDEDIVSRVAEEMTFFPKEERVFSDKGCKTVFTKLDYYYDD
Chain of Fibroblast growth factor 2 (Homo sapiens) (P09038 whole entry, looked up): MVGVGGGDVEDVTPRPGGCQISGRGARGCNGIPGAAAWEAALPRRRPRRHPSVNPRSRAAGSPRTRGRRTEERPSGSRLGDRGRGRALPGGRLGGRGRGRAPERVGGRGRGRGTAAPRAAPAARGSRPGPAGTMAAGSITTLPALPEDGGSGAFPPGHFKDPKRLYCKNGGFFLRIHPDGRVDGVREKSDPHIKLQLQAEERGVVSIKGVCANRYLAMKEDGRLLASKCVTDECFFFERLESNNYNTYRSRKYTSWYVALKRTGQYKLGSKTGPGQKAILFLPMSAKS
Chain of Follistatin (Homo sapiens) (P19883 whole entry, looked up): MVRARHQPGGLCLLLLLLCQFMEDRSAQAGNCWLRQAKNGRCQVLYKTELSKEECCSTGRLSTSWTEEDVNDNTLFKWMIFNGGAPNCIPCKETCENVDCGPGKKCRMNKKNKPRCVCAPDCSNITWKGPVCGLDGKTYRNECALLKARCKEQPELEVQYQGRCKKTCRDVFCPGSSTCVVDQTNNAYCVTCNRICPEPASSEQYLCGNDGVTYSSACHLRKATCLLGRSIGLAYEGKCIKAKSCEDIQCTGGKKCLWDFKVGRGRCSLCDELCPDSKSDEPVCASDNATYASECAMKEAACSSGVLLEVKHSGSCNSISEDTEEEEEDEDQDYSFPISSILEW
Chain of Focal adhesion kinase 1 (Homo sapiens) (Q05397 whole entry, looked up): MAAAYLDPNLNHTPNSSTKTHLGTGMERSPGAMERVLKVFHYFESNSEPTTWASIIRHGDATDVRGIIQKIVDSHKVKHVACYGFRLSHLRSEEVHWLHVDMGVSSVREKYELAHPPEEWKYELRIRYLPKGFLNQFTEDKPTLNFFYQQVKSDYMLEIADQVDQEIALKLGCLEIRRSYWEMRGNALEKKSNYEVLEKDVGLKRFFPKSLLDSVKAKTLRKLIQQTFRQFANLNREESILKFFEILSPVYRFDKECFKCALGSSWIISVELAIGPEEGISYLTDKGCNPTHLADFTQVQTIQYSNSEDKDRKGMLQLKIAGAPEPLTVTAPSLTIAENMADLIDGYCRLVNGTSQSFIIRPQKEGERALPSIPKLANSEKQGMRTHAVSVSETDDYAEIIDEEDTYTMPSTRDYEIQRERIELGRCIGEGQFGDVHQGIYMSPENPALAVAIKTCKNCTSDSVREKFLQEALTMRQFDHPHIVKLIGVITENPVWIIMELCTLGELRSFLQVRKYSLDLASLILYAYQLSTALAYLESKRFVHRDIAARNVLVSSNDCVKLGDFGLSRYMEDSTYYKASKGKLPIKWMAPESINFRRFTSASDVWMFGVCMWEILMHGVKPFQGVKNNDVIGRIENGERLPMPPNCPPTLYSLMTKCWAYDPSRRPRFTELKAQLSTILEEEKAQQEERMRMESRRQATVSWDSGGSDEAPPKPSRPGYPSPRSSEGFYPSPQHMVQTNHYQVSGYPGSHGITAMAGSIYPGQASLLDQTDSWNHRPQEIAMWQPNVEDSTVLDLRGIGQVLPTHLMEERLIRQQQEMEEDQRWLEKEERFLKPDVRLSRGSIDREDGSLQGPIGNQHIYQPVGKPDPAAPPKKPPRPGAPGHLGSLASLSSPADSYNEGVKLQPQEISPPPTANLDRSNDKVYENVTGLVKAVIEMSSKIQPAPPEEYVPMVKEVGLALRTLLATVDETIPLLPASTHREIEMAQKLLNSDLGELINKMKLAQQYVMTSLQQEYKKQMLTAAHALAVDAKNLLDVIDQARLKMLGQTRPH
Chain of Streptavidin (Streptomyces avidinii) (P22629 whole entry, looked up): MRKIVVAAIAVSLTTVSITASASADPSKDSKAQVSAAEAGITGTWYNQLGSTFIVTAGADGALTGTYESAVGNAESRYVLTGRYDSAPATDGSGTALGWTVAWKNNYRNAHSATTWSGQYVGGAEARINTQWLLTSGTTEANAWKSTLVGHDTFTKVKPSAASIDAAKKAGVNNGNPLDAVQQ

For the compound `C[n+]1ccc(CCCO)cc1`, the composite z-score in assay [1] is -0.278; in assay [2], -1.41; in assay [3], -0.526; in assay [4], -1.48; in assay [5], 1.37; in [6], 1.44. For the same compound, the composite z-score in the assay with Lefty1 was 1.36; in assay [8], -0.72; in assay [10], 0.749; in [15], -0.902; in [16] it was 0.196; in the assay with Torsin-1A (Homo sapiens) [17] it was -0.653. The composite z-score is -0.0965 with Torsin-1A (Homo sapiens) [18] and 2.16 in assay [19]. Moreover, the z-score in assay [7] was -0.195; in assay [9] it was 0.246 (inactive); in [11], -0.0513 (inactive); in assay [12], -0.601 (inactive); in assay [13] it was 0.182 (inactive); in assay [14], 0.58 (inactive).
For the compound `CO[C@H]1O[C@H](CO)[C@@H](OC(=O)Nc2ccccc2-c2ccccc2)[C@H](OC(=O)Nc2ccc3c(c2)OCO3)[C@@H]1OC(=O)Nc1ccc2c(c1)OCO2`, the composite z-score in assay [1] turned out to be 0.971; in [2], 1.27; in [3], 0.485; in assay [4], 0.991; in [5], 1.24; in [6], 0.853. For the same compound, the composite z-score came to 1.16 in the assay on Lefty1; 0.412 in assay [8]; 0.25 in [10]; 0.282 in [15]; 0.361 in assay [16]; 0.388 with Torsin-1A (Homo sapiens) [17]. The composite z-score with Torsin-1A (Homo sapiens) [18] was 1.41; in assay [19], 0.91. Moreover, the z-score is 1.56 in [7]; -7.93 (inactive) in assay [9]; -2.72 (inactive) in assay [11]; 0.233 (inactive) in assay [12]; 0.792 (inactive) in assay [13]; -1.52 (inactive) in assay [14].
For `COCCCNC(=O)[C@]1(Cc2ccccc2N=[N+]=[N-])N=C(c2ccc(OCCCO)cc2)O[C@@H]1c1ccccc1N=[N+]=[N-]`, the composite z-score in assay [1] was 2.22; in [2], 1.19; in [3], 0.356; in [4], 0.983; in [5], 0.778; in [6], -0.165. The composite z-score was -0.252 with Lefty1; 0.676 in assay [8]; 0.497 in assay [10]; 1.25 in [15]; -0.0011 in [16]; 0.238 with Torsin-1A (Homo sapiens) [17]. For the same compound, the composite z-score with Torsin-1A (Homo sapiens) [18] is 0.605; in [19] it was -0.973. In addition, the z-score is -0.214 in assay [7]; -3.27 (inactive) in [9]; -4.87 (inactive) in assay [11]; 0.524 (inactive) in [12]; 0.432 (inactive) in [13]; -1.98 (inactive) in [14].
For `O=C(O)[C@H]1C[C@H]2C(=O)N3CCC[C@H]3C(=O)N2[C@H]1c1cccc(OCCO)c1`, the composite z-score was 2.79 in assay [1]; 0.658 in assay [2]; -0.525 in assay [3]; 0.0871 in assay [4]; 1.32 in assay [5]; 0.871 in assay [6]. For the same compound, the composite z-score in the assay with Lefty1 was 0.232; in assay [8], 0.227; in [10] it was 0.188; in [15], -0.0748; in assay [16] it was -0.154; in the assay with Torsin-1A (Homo sapiens) [17] it was 0.847. Also, the values for the composite z-score (in the assay with Torsin-1A (Homo sapiens) [18]; in assay [19]) were 1.57 and 0.643, respectively. Moreover, the z-score in assay [7] was 1.95; in assay [9], -1.97 (inactive); in assay [11], -0.716 (inactive); in assay [12], 0.0521 (inactive); in assay [13], 0.818 (inactive); in assay [14] it was 0.0548 (inactive).
Take `CCOC(=O)C[C@H]1[C@H](OC(=O)c2ccccc2-c2ccccc2)[C@@H](NC(=O)CC(C)C)c2cc(OCCCO)ccc2N1C(=O)c1ccc2ccccc2n1`: the composite z-score in [1] was -0.123; in [2], 0.304; in assay [3] it was 0.162; in [4], 0.335; in assay [5], 0.323; in assay [6], 0.318. Also, the composite z-score in the assay on Lefty1 was 0.76; in [8], 0.152; in assay [10], 0.0056; in assay [15] it was 0.543; in assay [16] it was -0.016; in the assay with Torsin-1A (Homo sapiens) [17], 0.0167. The composite z-score with Torsin-1A (Homo sapiens) [18] was determined as 0.0401; in [19], 0.196. Moreover, the z-score was 0.488 in assay [7]; 0.365 (inactive) in assay [9]; -0.431 (inactive) in assay [11]; 1.51 (inactive) in assay [12]; 8.37 (active) in assay [13]; 0.724 (inactive) in [14].

The values are drawn from PubChem BioAssay.
